Reference: the supplement of paper PMC9942566
Counter-ions that a name gives are not always drawn. ± gives the standard deviation of the averaged measurements.

tested on: Serratia marcescens K904 PosmB-luxCDABE reporter (pMQ747); experiment: PosmB-lux reporter fold induction (RLU/OD600 relative to no-compound control), highest over Biolog concentrations; higher = stronger Rcs reporter activation; settings: wild type K904; 4 h
Procedure: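 Serratia marcescens K904 (wild type) or its isogenic ΔrcsB mutant, carrying the Rcs-dependent PosmB-luxCDABE reporter plasmid pMQ747, was grown in LB at OD600 0.1 in Biolog Phenotype MicroArray plates PM11-20 for 4 h at 30-32°C. Each compound is present at 3-4 proprietary concentrations (not stated); per the Fig. S1 legend the value given is the highest fold over those wells. Three independent trials.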

In order of falling “PosmB-lux reporter fold induction” value:
1. NC(=O)c1cc[n+](CC2=C(C(=O)[O-])N3C(=O)[C@@H](NC(=O)[C@@H](c4ccccc4)S(=O)(=O)O)[C@H]3SC2)cc1 [cefsulodin] (Biolog plate: PM17, well positions: H1-4)  18.5 ± 17
2. On1ccccc1=S [1-Hydroxy-pyridine-2-thione] (Biolog plate: PM14, well positions: C5-8)  4.06 ± 1.3
3. CN(C)c1ccc(O)c2c1C[C@H]1C[C@H]3[C@H](N(C)C)C(O)=C(C(N)=O)C(=O)[C@@]3(O)C(O)=C1C2=O [Minocycline] (Biolog plate: PM11, well positions: C9-12)  2.54 ± 0.15
4. CCn1nc(C(=O)O)c(=O)c2cc3c(cc21)OCO3 [cinoxacin] (Biolog plate: PM16, well positions: D9-12)  2.46 ± 0.85
5. CCCCCCCCCCCC[N+](C)(C)CCOc1ccccc1 [Domiphen bromide] (Biolog plate: PM15, well positions: D5-8)  1.98 ± 0.26
6. COc1cc(Cc2cnc(N)nc2N)cc(OC)c1OC [trimethoprim] (Biolog plate: PM16, well positions: B9-12)  1.93 ± 0.91
7. N=C(N)N [Guanidine hydrochloride] (Biolog plate: PM15, well positions: A5-8)  1.84 ± 0.099
8. C[n+]1cc2c3c(ccc2c2ccc4cc5c(cc4c21)OCO5)OCO3 [Sanguinarine] (Biolog plate: PM14, well positions: A9-12)  1.83 ± 0.71
9. CO/N=C(\C(=O)N[C@@H]1C(=O)N2C(C(=O)O)=C(CSc3nc(=O)c(O)nn3C)CS[C@H]12)c1csc(N)n1 [Ceftriaxone] (Biolog plate: PM11, well positions: G1-4)  1.64 ± 0.43
10. N.N.N.N.N.N.[Cl-].[Cl-].[Cl-].[Co+3] [hexammine cobalt (III) chloride] (Biolog plate: PM19, well positions: H1-4)  1.64 ± 0.12
11. O=C(OC[C@H]1O[C@@H](OC(=O)c2cc(O)c(O)c(OC(=O)c3cc(O)c(O)c(O)c3)c2)[C@H](OC(=O)c2cc(O)c(O)c(OC(=O)c3cc(O)c(O)c(O)c3)c2)[C@@H](OC(=O)c2cc(O)c(O)c(OC(=O)c3cc(O)c(O)c(O)c3)c2)[C@@H]1OC(=O)c1cc(O)c(O)c(OC(=O)c2cc(O)c(O)c(O)c2)c1)c1cc(O)c(O)c(OC(=O)c2cc(O)c(O)c(O)c2)c1 [tannic acid] (Biolog plate: PM17, well positions: F9-12)  1.5 ± 0.49
12. CN(C)[C@@H]1C(O)=C(C(N)=O)C(=O)[C@@]2(O)C(O)=C3C(=O)c4c(O)ccc(Cl)c4[C@@](C)(O)[C@H]3C[C@@H]12 [Chlortetracycline] (Biolog plate: PM11, well positions: A5-8)  1.48 ± 0.4
13. Nc1ccc(S(=O)(=O)Nc2ccc(Cl)nn2)cc1 [sulfachloro-pyridazine] (Biolog plate: PM17, well positions: C5-8)  1.46 ± 0.31
14. CC1(C)S[C@@H]2[C@H](NC(=O)[C@H](N)c3ccccc3)C(=O)N2[C@H]1C(=O)O [Ampicillin] (Biolog plate: PM13, well positions: A2-4)  1.39 ± 0.02
15. c1cnc2c(c1)ccc1cccnc12 [1,10-Phenanthroline] (Biolog plate: PM15, well positions: C9-12)  1.36 ± 0.36
16. O=P(O)(O)OP(=O)(O)O [sodium pyrophosphate decahydrate] (Biolog plate: PM18, well positions: A5-8)  1.27 ± 0.59
17. C[C@H]1O[C@@H](n2cc(F)c(=O)[nH]c2=O)[C@H](O)[C@@H]1O [5-fluoro-5'-deoxyuridine] (Biolog plate: PM18, well positions: H1-4)  1.12 ± 0.19
18. Cn1cnc([N+](=O)[O-])c1Sc1ncnc2[nH]cnc12 [azathioprine] (Biolog plate: PM18, well positions: B9-12)  0.797 ± 0.12
19. CS(=O)(=O)c1ccc([C@@H](O)[C@@H](CO)NC(=O)C(Cl)Cl)cc1 [thiamphenicol] (Biolog plate: PM18, well positions: A9-12)  0.659 ± 0.017
